Publication PMC5869772, “Quantitative profiling of BATF family proteins/JUNB/IRF hetero-trimers using Spec-seq”

Key:
Test in all cases: Spec-seq (EMSA and sequencing of bound and unbound bands); 100 nM BATFx-JUNB, 1 uM dsDNA library, 50 mM K acetate, 20 mM Tris-acetate, 10 mM Mg acetate, 100 ug/ml BSA, pH 7.9, 10% glycerol, 30 min on ice; native 9% PAGE at 4 C; low values mean tight binding
Settings in all cases: protein: recombinant;recombinant; tags: N-terminal mCherry-TEV, cleaved off;C-terminal 6His; copies: 1;1; dsDNA, one strand shown
BATF;JUNB = molecular target: T1, BATF;JUNB (human;human, UniProt Q16520;P17275 1-125;148-347, |)
T1 sequence 1: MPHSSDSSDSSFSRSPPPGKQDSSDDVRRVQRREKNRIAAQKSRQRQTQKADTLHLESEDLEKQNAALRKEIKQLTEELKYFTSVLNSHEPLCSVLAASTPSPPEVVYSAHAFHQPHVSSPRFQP
T1 sequence 2: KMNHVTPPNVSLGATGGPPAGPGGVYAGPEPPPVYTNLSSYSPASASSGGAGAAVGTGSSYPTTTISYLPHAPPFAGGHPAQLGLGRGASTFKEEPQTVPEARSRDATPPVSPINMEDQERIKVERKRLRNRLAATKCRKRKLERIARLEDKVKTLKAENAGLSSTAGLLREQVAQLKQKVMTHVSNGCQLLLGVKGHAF
Summary of the method: (§1)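 The protein, at 100 nM, was incubated with 1 μM double-stranded degenerate DNA library for 30 min on ice in NEB Cutsmart buffer with 10% glycerol, then resolved by native 9% PAGE at 4 °C. Excised bound and unbound bands were PCR-barcoded and Illumina-sequenced, and each sequence's relative binding energy in kT is −ln of its bound/unbound read-count ratio.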

BATF2 (bZIP);JUNB = molecular target: T2, BATF2 (bZIP);JUNB (human;human, UniProt Q8N1L9;P17275 1-142;148-347, |)
T2 sequence 1: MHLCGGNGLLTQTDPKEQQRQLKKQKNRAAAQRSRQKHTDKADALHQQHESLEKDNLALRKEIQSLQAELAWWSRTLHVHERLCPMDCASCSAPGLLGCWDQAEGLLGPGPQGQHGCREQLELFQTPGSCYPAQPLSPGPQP
T2 sequence 2: T1 sequence 2
Summary of the method: as §1

BATF3;JUNB = molecular target: T3, BATF3;JUNB (human;human, UniProt Q9NR55;P17275 1-127;148-347, |)
T3 sequence 1: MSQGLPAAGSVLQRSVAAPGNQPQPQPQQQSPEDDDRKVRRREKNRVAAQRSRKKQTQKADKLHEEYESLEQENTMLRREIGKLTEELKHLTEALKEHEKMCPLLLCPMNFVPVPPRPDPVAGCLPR
T3 sequence 2: T1 sequence 2
Summary of the method: as §1

Sequence	binding signal (BATF;JUNB)	binding signal (BATF2 (bZIP);JUNB)	binding signal (BATF3;JUNB)
GATAGTCTCATTTTCACCCCGTGAAATGTCGTCATTGTTCCATTACAGTATCTGT	-0.357 kT	-0.113 kT	-0.976 kT
GATAGTCTCATTTTCACCCCGTGAAAGAGAGTCATTGTTCCATTACAGTATCTGT	-0.0937 kT	0.318 kT	0.155 kT
GATAGTCTCATTTTCACCCCGTGAAATGACTCCTTTGTTCCATTACAGTATCTGT	0.0649 kT	0.734 kT	0.584 kT
GATAGTCTCATTTTCACCCCGTGAAACTTAGTCATTGTTCCATTACAGTATCTGT	-0.834 kT	-0.172 kT	-0.762 kT
GATAGTCTCATTTTCACCCCGTGAAATGACCCATTTGTTCCATTACAGTATCTGT	0.311 kT	0.823 kT	0.67 kT
GATAGTCTCATTTTCACCCCGTGAAAAGACGTCATTGTTCCATTACAGTATCTGT	-0.231 kT	-0.0139 kT	-0.682 kT
GATAGTCTCATTTTCACCCCGTGAAATGACCCAGTTGTTCCATTACAGTATCTGT	0.583 kT	1.09 kT	1.02 kT
GATAGTCTCATTTTCACCCCGTGAAATGAAGTCATTGTTCCATTACAGTATCTGT	-0.461 kT	0.0362 kT	-0.997 kT
GATAGTCTCATTTTCACCCCGTGAAAGTAAGTCATTGTTCCATTACAGTATCTGT	-0.0818 kT	0.203 kT	-0.041 kT
GATAGTCTCATTTTCACCCCGTGAAATGAGTCGTTTGTTCCATTACAGTATCTGT	-0.00852 kT	0.968 kT	0.536 kT
GATAGTCTCATTTTCACCCCGTGAAATGACGTCCTTGTTCCATTACAGTATCTGT	0.097 kT	0.602 kT	-0.0593 kT
GATAGTCTCATTTTCACCCCGTGAAAATGGGTCATTGTTCCATTACAGTATCTGT	-0.00523 kT	0.62 kT	0.203 kT
GATAGTCTCATTTTCACCCCGTGAAAAGAGTCATTTGTTCCATTACAGTATCTGT	-0.155 kT	0.416 kT	0.137 kT
GATAGTCTCATTTTCACCCCGTGAAATGCCGTCATTGTTCCATTACAGTATCTGT	-0.311 kT	0.122 kT	-0.649 kT
GATAGTCTCATTTTCACCCCGTGAAAGTGAGTCATTGTTCCATTACAGTATCTGT	-1.22 kT	-0.978 kT	-1.65 kT
GATAGTCTCATTTTCACCCCGTGAAATGACTTAGTTGTTCCATTACAGTATCTGT	0.0125 kT	0.47 kT	0.28 kT
GATAGTCTCATTTTCACCCCGTGAAATGACTAATTTGTTCCATTACAGTATCTGT	-0.506 kT	0.0427 kT	-0.424 kT
GATAGTCTCATTTTCACCCCGTGAAATGAGTTATTTGTTCCATTACAGTATCTGT	0.153 kT	0.843 kT	0.54 kT

Sequence	binding signal (BATF;JUNB)	binding signal (BATF2 (bZIP);JUNB)	binding signal (BATF3;JUNB)
GATAGTCTCATTTTCACCCCGTGAAATGACTCATTTGTTCCATTACAGTATCTGT	-0.896 kT	-0.796 kT	-1.24 kT
GATAGTCTCATTTTCACCCCGTGAAACTGTGTCATTGTTCCATTACAGTATCTGT	-0.318 kT	0.116 kT	-0.22 kT
GATAGTCTCATTTTCACCCCGTGAAAGGGAGTCATTGTTCCATTACAGTATCTGT	-0.148 kT	0.485 kT	0.287 kT
GATAGTCTCATTTTCACCCCGTGAAATAACTCATTTGTTCCATTACAGTATCTGT	-0.0626 kT	0.612 kT	0.332 kT
GATAGTCTCATTTTCACCCCGTGAAATGAGTCCCTTGTTCCATTACAGTATCTGT	0.424 kT	1.38 kT	1.03 kT
GATAGTCTCATTTTCACCCCGTGAAATGAGACATTTGTTCCATTACAGTATCTGT	0.216 kT	1.21 kT	0.604 kT
GATAGTCTCATTTTCACCCCGTGAAATGACGCACTTGTTCCATTACAGTATCTGT	-0.31 kT	0.227 kT	-0.203 kT
GATAGTCTCATTTTCACCCCGTGAAATGACTCAGTTGTTCCATTACAGTATCTGT	-0.786 kT	-0.202 kT	-0.697 kT
GATAGTCTCATTTTCACCCCGTGAAATCACTCATTTGTTCCATTACAGTATCTGT	-0.257 kT	0.442 kT	-0.147 kT
GATAGTCTCATTTTCACCCCGTGAAACTAAGTCATTGTTCCATTACAGTATCTGT	-0.15 kT	0.261 kT	-0.118 kT
GATAGTCTCATTTTCACCCCGTGAAATGAGTAAGTTGTTCCATTACAGTATCTGT	-0.362 kT	0.572 kT	0.139 kT
GATAGTCTCATTTTCACCCCGTGAAATGACTTAATTGTTCCATTACAGTATCTGT	-0.138 kT	0.212 kT	-0.344 kT
GATAGTCTCATTTTCACCCCGTGAAATCGAGTCATTGTTCCATTACAGTATCTGT	-0.54 kT	0.0512 kT	-0.401 kT
GATAGTCTCATTTTCACCCCGTGAAATGAGTAATTTGTTCCATTACAGTATCTGT	-0.4 kT	0.147 kT	-0.208 kT
GATAGTCTCATTTTCACCCCGTGAAAATAAGTCATTGTTCCATTACAGTATCTGT	-0.448 kT	-0.0249 kT	-0.395 kT
GATAGTCTCATTTTCACCCCGTGAAAATCAGTCATTGTTCCATTACAGTATCTGT	-0.547 kT	0.0501 kT	-0.272 kT
GATAGTCTCATTTTCACCCCGTGAAAATTAGTCATTGTTCCATTACAGTATCTGT	-1.07 kT	-0.658 kT	-1.24 kT
